According to publication PMC5700166:

The sequences below were run against T1, GST-Nv-NF-kB (Ser allele) (Nematostella vectensis, UniProt A7UNT2 2-411) (assay: protein-binding microarray (PBM); PBM: ~300 nM protein, 6 mM HEPES pH 7.8, 80 mM KCl, 0.5 mM EDTA, 0.5 mM EGTA, 6% glycerol, 35 ng/ul poly-dIdC, 1% milk, 1 h, room temperature; Ap Aiptasia and Nv Nematostella (sea anemones) / Co Capsaspora / Aq Amphimedon (sponge) / Dm Drosophila / Hu human; RHD is the Rel homology domain; high values mean tight binding). Conditions: dsDNA, one strand shown.
T1 sequence: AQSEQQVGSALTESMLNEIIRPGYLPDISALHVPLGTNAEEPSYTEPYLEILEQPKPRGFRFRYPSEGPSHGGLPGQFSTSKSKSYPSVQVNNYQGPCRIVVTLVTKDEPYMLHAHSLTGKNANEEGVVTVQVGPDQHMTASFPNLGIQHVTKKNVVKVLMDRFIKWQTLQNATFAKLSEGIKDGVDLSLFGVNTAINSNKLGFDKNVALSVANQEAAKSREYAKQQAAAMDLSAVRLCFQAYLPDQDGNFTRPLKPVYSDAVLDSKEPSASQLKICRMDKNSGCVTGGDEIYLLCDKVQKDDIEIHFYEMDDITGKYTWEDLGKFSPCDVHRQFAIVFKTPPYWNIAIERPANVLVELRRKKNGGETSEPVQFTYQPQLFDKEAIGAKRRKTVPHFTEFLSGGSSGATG
In the case of “CCGATTAACATCAGGGAAATTAATGATGTTAATCGGGTCTTGATTCGCTTGACGCTGCTG”, the binding signal is reported as 6.52 z-score.
“CCGATTAACATCAGGAAAGCCCCTGATGTTAATCGGGTCTTGATTCGCTTGACGCTGCTG” gave a binding signal of 6.08 z-score.
Work on “CCGATTAACATCACGGGGGGGGCTGATGTTAATCGGGTCTTGATTCGCTTGACGCTGCTG” yielded a binding signal of 2.3 z-score.
With “CCGATTAACATCAGAAAAACACCTGATGTTAATCGGGTCTTGATTCGCTTGACGCTGCTG” the binding signal was 4.39 z-score.
Work on “CCGATTAACATCAGGGACTTTAATGATGTTAATCGGGTCTTGATTCGCTTGACGCTGCTG” yielded a binding signal of 6.21 z-score.
Work on “CCGATTAACATCAATATCCCCCCTGATGTTAATCGGGTCTTGATTCGCTTGACGCTGCTG” yielded a binding signal of 6.44 z-score.
“CCGATTAACATCAGGGGGAGTTATGATGTTAATCGGGTCTTGATTCGCTTGACGCTGCTG” showed a binding signal of 6.11 z-score.
“CCGATTAACATCAAAACACCCCTTGATGTTAATCGGGTCTTGATTCGCTTGACGCTGCTG” gave a binding signal of 2.64 z-score.
With “CCGATTAACATCAGGGGCTTCCATGATGTTAATCGGGTCTTGATTCGCTTGACGCTGCTG” the binding signal was 3.55 z-score.
Sequence “CCGATTAACATCACTCCCCCCCCTGATGTTAATCGGGTCTTGATTCGCTTGACGCTGCTG” has a binding signal of 4.8 z-score.
For “CCGATTAACATCAAAAAAACCCTTGATGTTAATCGGGTCTTGATTCGCTTGACGCTGCTG”, the binding signal was 5.27 z-score.
Sequence “CCGATTAACATCATCCCCCCCCATGATGTTAATCGGGTCTTGATTCGCTTGACGCTGCTG” has a binding signal of 4 z-score.
“CCGATTAACATCACAGCAGTACCTGATGTTAATCGGGTCTTGATTCGCTTGACGCTGCTG” was tested, and the binding signal was 3.01 z-score.
“CCGATTAACATCAGGGGGTGGAATGATGTTAATCGGGTCTTGATTCGCTTGACGCTGCTG” showed a binding signal of 4.75 z-score.
“CCGATTAACATCAGAGATCCCCCTGATGTTAATCGGGTCTTGATTCGCTTGACGCTGCTG” gave a binding signal of 6.44 z-score.
For “CCGATTAACATCAGGGGGGGACATGATGTTAATCGGGTCTTGATTCGCTTGACGCTGCTG”, the binding signal was 4.34 z-score.
For “CCGATTAACATCAGCCCCCCCCATGATGTTAATCGGGTCTTGATTCGCTTGACGCTGCTG”, the binding signal was 2.7 z-score.
In the case of “CCGATTAACATCAGGCATTCCCATGATGTTAATCGGGTCTTGATTCGCTTGACGCTGCTG”, the binding signal is reported as 1.11 z-score.
“CCGATTAACATCAGAAATACCCATGATGTTAATCGGGTCTTGATTCGCTTGACGCTGCTG” was tested, and the binding signal was 4.71 z-score.
With “CCGATTAACATCAAATTCCCTTATGATGTTAATCGGGTCTTGATTCGCTTGACGCTGCTG” the binding signal was 6.07 z-score.
“CCGATTAACATCAAGGAGTCCCCTGATGTTAATCGGGTCTTGATTCGCTTGACGCTGCTG” showed a binding signal of 5.36 z-score.
“CCGATTAACATCAAGGGACTTCCTGATGTTAATCGGGTCTTGATTCGCTTGACGCTGCTG” showed a binding signal of 5.97 z-score.
Sequence “CCGATTAACATCAAGGAACCCCCTGATGTTAATCGGGTCTTGATTCGCTTGACGCTGCTG” has a binding signal of 6.23 z-score.
“CCGATTAACATCAAACAGTCCCCTGATGTTAATCGGGTCTTGATTCGCTTGACGCTGCTG” gave a binding signal of 4.53 z-score.
Sequence “CCGATTAACATCAAAATTCCCTGTGATGTTAATCGGGTCTTGATTCGCTTGACGCTGCTG” has a binding signal of 6.24 z-score.
“CCGATTAACATCAAAAGCCCCCCTGATGTTAATCGGGTCTTGATTCGCTTGACGCTGCTG” showed a binding signal of 4.86 z-score.
